Screening results: PubChem BioAssay, Sanford-Burnham Center for Chemical Genomics
Only some compounds are listed: those with a hit (about 4.1% of all), similar ones and a draw of the others.
MIN6 prolif-1: induces beta-cell replication in MIN6 cells; actives 0.29% (n = 330,000); proliferation, % at 10 µM; MIN6 cells proliferation, ATPlite luminescence, 48 h; cells starved in 0.2% serum; 100% = growth in 10% serum;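 active = compounds whose signal lies at least 3.5 SD above the mean of all wells on their plate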;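 also: 0% = DMSO-treated cells in low-serum medium and 100% = 10% serum control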
p-CIP stab down: p/CIP protein destabilization; F442A p/CIP-EGFP cells, EGFP fluorescence, 16 h; Q05BA5; decrease of EGFP signal, % at 10 µM; actives 0.01% (n = 290,000);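 active = EGFP signal decrease of at least 30% at 10 µM or well 3 SD below plate mean, unless failing retest; inactive = the rest, including hits failing retest or dose response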
GRIN3A LBD mod: modulates the human NR3A ligand-binding domain; NR3A LBD differential scanning fluorimetry, Tm shift; 0% = protein alone, 100% = glycine-bound protein; Tm shift relative to glycine control, % at 25 µM; actives 2.5% (n = 340,000);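 active = melting temperature shift of at least 10% of the positive control shift, at one fixed dose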
MPTP block: permeability transition pore inhibition. isolated mouse mitochondria, Ca2+ swelling absorbance, 30 min. inhibition, % at 10 µM. actives 1.4% (n = 360,000);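 active = inhibition of 50% or more, scaled per plate between neutral and stimulator controls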;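 also: 0% = DMSO wells given calcium and 100% = 1 mM EGTA wells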
FAS TE block: blocks the thioesterase domain of human fatty acid synthase; P49327; recombinant FAS-TE, OMFH fluorogenic substrate, fluorescence endpoint; inhibition, % at 15 µM; actives 0.67% (n = 360,000); AID 602261;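 active = compounds whose normalised, plate-corrected inhibition of enzyme fluorescence in the single-dose primary screen is 50% or more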;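 also: 0% = DMSO with enzyme and 100% = substrate without enzyme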
Target sequence (P49327 whole entry, looked up, the tested form may be a part): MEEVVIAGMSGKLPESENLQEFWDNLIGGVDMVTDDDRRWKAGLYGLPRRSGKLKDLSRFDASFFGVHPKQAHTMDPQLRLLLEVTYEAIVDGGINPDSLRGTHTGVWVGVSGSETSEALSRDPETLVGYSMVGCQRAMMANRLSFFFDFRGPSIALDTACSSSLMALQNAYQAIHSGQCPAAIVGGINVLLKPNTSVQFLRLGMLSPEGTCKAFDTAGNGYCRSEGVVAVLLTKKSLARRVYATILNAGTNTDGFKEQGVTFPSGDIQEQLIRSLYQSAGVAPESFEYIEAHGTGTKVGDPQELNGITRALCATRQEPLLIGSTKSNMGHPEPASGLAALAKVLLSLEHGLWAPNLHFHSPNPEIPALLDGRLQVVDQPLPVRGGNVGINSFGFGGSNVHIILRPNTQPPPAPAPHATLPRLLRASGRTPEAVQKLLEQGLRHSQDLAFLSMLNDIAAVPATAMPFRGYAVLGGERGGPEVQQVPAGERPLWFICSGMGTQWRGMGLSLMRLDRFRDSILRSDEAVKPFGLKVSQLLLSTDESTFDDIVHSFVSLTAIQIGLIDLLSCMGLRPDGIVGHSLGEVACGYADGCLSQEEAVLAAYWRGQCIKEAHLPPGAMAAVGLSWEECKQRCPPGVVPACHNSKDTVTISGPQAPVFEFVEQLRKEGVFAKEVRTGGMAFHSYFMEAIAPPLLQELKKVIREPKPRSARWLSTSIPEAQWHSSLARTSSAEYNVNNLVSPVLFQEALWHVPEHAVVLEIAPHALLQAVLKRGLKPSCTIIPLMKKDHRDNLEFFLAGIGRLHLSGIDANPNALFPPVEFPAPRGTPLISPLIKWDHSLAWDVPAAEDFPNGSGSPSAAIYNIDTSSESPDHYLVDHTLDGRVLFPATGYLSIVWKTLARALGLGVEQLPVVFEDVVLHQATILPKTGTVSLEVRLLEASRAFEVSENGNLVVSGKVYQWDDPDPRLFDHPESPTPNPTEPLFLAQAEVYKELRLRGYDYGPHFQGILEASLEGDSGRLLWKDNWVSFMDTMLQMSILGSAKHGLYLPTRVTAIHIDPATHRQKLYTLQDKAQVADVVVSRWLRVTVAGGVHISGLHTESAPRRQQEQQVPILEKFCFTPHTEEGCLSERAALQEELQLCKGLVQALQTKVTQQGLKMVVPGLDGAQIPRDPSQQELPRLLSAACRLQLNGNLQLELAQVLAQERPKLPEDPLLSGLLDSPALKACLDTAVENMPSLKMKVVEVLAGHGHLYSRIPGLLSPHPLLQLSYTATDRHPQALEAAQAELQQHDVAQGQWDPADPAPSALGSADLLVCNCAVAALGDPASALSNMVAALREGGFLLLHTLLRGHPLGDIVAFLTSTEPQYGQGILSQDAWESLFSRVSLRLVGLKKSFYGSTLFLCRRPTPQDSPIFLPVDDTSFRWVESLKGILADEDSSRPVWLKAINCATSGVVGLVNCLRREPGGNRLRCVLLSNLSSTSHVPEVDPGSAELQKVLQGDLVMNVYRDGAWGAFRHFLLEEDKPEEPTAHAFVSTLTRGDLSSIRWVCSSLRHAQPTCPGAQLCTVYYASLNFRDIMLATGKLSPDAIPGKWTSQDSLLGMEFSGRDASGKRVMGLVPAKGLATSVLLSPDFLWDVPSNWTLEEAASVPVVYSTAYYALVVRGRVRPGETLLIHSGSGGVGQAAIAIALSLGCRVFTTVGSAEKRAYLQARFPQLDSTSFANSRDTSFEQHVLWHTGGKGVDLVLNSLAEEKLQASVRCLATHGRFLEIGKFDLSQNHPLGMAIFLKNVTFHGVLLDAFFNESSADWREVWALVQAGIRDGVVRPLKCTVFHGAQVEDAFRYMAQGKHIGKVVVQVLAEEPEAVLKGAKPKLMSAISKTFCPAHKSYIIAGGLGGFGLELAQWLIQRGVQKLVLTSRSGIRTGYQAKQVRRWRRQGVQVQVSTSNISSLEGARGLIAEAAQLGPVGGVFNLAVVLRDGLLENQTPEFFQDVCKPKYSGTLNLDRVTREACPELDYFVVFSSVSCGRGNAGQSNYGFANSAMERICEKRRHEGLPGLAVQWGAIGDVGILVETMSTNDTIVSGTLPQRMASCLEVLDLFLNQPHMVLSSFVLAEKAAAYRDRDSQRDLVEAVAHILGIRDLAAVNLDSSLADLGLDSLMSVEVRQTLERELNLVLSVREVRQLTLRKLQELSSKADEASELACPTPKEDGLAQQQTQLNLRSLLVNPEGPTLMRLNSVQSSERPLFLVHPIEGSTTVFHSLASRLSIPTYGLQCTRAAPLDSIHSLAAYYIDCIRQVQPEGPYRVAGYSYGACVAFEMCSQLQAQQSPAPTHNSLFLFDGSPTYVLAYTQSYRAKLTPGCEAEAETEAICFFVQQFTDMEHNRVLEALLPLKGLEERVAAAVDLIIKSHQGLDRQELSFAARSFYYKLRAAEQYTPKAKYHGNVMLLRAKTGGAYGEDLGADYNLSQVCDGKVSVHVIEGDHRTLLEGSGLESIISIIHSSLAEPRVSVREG
MIN6 prolif-2: confirmation of inducers of beta-cell replication in MIN6 cells; 920 tested, under 10 active; MIN6 beta-cell proliferation, ATPlite luminescence, 48 h; cells kept in 0.2% serum; scaled between 0.2% and 10% serum; AID 463095; proliferation increase, % at 50 µM; shares compounds with MIN6 prolif-1;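 active = proliferation increase above 40% at any of the four tested concentrations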
* = called active by the depositor.

`COCCN(Cc1cc2ccc(C)cc2[nH]c1=O)S(=O)(=O)c1ccccc1` gave MIN6 prolif-1 9.1*, p-CIP stab down 9.0, GRIN3A LBD mod 1.0, MPTP block 1.2, FAS TE block -2.8 and MIN6 prolif-2 -0.7.
CN(CCc1ccccc1)C(C(=O)c1ccc2c(c1)OCO2)c1nnnn1-c1ccccc1NC(=O)OC(C)(C)C (stereo not given) was read as MPTP block 1.9.
Screening COc1ccc(CCNC(=O)CNC(=O)c2ccc(Br)o2)cc1OC returned MIN6 prolif-1 12.8*, GRIN3A LBD mod -1.9, MPTP block -1.1, FAS TE block -9.6 and MIN6 prolif-2 2.0.
O=C1OC=NC1=Cc1ccccc1 was read as GRIN3A LBD mod 1.3, MPTP block 0.5 and FAS TE block -9.2.
CN(/N=C/c1ccccc1Cl)c1ncc(Cl)cc1C(F)(F)F was read as MIN6 prolif-1 -4.1, p-CIP stab down 0.8, GRIN3A LBD mod -1.0, MPTP block -0.6 and FAS TE block 22.4.
For CCN(c1ccccc1)S(=O)(=O)c1ccc(C(=O)NC2CCCCC2)cc1 the results were MPTP block 4.6 and FAS TE block 8.5.
For Nc1ccc2nc(-c3ccccc3)[nH]c2c1 the results were MIN6 prolif-1 -5.3, p-CIP stab down 10.1, GRIN3A LBD mod -5.0, MPTP block 0.5 and FAS TE block -2.0.
For CC(=O)c1cccc(NC(=O)CSc2nc(C3CC3)nc3ccccc23)c1 the results were MIN6 prolif-1 0.0*, p-CIP stab down 5.0, GRIN3A LBD mod 1.2, MPTP block -1.4, FAS TE block 3.8 and MIN6 prolif-2 -3.5.
CC(C)(C)NS(=O)(=O)c1ccc(CCC(=O)N2CCOCC2)cc1 was read as MIN6 prolif-1 -2.7, p-CIP stab down -9.1, GRIN3A LBD mod -1.9, MPTP block -1.4 and FAS TE block 0.8.
Cc1cccc(NC(=S)N(CCc2nc3cc(C)c(C)cc3[nH]2)Cc2cccnc2)c1 was read as MIN6 prolif-1 4.8*, p-CIP stab down -17.2, GRIN3A LBD mod 8.2, MPTP block 5.1, FAS TE block -0.3 and MIN6 prolif-2 -0.7.
For CN(C)CCCN(C(=O)C1=COCCO1)c1nc2ccc(Br)cc2s1 the results were MIN6 prolif-1 -4.8, p-CIP stab down -11.2, GRIN3A LBD mod -0.8, MPTP block -2.0 and FAS TE block -1.7.
`CCOC(=O)C1=C(COC(=O)c2sccc2C)NC(=O)NC1C` (stereo not given) gave MIN6 prolif-1 11.4*, GRIN3A LBD mod 0.1, MPTP block -0.8, FAS TE block -3.1 and MIN6 prolif-2 3.7.
`CC1(C(=O)NS(=O)(=O)c2ccccc2C(F)(F)F)CCN1C(=O)CCC1CCCC1` (stereo not given) gave MPTP block -0.2 and FAS TE block -5.6.
CCCCn1nnnc1C1(C)CCC(=O)N1Cc1cccc(F)c1 (stereo not given) was read as MPTP block -0.8 and FAS TE block -6.6.
For COc1cccc(C(C(=O)NC2CCCCC2)N(C(=O)c2ccco2)c2ccc(-n3cnnn3)c(C)c2)c1 (stereo not given) the results were MIN6 prolif-1 7.7*, p-CIP stab down -1.9, GRIN3A LBD mod -3.3, MPTP block 0.4, FAS TE block 16.6 and MIN6 prolif-2 -2.4.
For N#CC(c1ccccn1)c1ncc(C(F)(F)F)cc1Cl (stereo not given) the results were MIN6 prolif-1 8.3*, p-CIP stab down -0.2, GRIN3A LBD mod 7.6, MPTP block -9.1, FAS TE block -2.9 and MIN6 prolif-2 5.7.
Screening COc1cc2c(cc1OC)C(COc1ccccc1OC)N(C(=O)c1ccco1)CC2 (stereo not given) returned MIN6 prolif-1 8.8*, p-CIP stab down 8.2, GRIN3A LBD mod -2.7, MPTP block 2.2, FAS TE block 3.1 and MIN6 prolif-2 0.2.
`COc1ccc(Cn2c(C3CC3)nc3ccc(NC(=O)c4ccco4)cc3c2=O)cc1` gave MIN6 prolif-1 5.5*, p-CIP stab down -3.1, GRIN3A LBD mod -12.1, MPTP block 0.5, FAS TE block 14.1 and MIN6 prolif-2 -4.8.
Screening CCOC(=O)c1ccc(NC(=O)CC2SC3=NCCN3C2=O)cc1 (stereo not given) returned MIN6 prolif-1 5.8*, p-CIP stab down 1.2, GRIN3A LBD mod 1.2, MPTP block -0.4, FAS TE block -2.6 and MIN6 prolif-2 -0.6.
`COc1ccc2[nH]c3c(c2c1)CCN1C(=O)C(CC(=O)NCCc2ccccn2)C[C@H](C(=O)N2CCCCC2)[C@@]31CCc1ccccc1` (stereo not given in full) gave GRIN3A LBD mod -0.5, MPTP block -0.2 and FAS TE block 13.2.
`COc1ccc(NC(C)=O)cc1S(=O)(=O)Nc1ccc2c(c1)OCCO2` gave MIN6 prolif-1 7.9*, p-CIP stab down -13.8, GRIN3A LBD mod -0.8, MPTP block 0.2, FAS TE block -5.4 and MIN6 prolif-2 -2.6.
COC(=O)CNC(=O)C(C)NC(=O)CNC(=O)OCc1ccccc1 (stereo not given) was read as MIN6 prolif-1 -4.1, p-CIP stab down -17.4, GRIN3A LBD mod -0.5, MPTP block -1.8 and FAS TE block -8.9.
`CCC(C)Nc1nc(N)c([N+](=O)[O-])c(NCc2ccccc2)n1` (stereo not given) gave MIN6 prolif-1 6.2*, p-CIP stab down 5.4, GRIN3A LBD mod -1.2, MPTP block 0.6, FAS TE block 8.9 and MIN6 prolif-2 -6.4.
For CN(CC(=O)Nc1cccc(F)c1)C(=O)c1ccc(N2CCCC2)c([N+](=O)[O-])c1 the results were MIN6 prolif-1 -2.0, GRIN3A LBD mod 6.1, MPTP block 3.0 and FAS TE block 7.5.
Screening CCC(=O)N1CCc2cc(OC)c(OC)cc2C1COc1ccc(F)cc1 (stereo not given) returned MIN6 prolif-1 9.3*, p-CIP stab down -11.9, GRIN3A LBD mod -1.2, MPTP block 0.3, FAS TE block -5.1 and MIN6 prolif-2 -0.9.
For COc1cc(/C=N/NC(=O)CN(Cc2ccccc2)S(=O)(=O)c2ccc3c(c2)OCCO3)ccc1O the results were MIN6 prolif-1 0.0*, p-CIP stab down -12.7, GRIN3A LBD mod -14.3, MPTP block -18.4, FAS TE block 11.8 and MIN6 prolif-2 -4.8.
`CC(C)c1nc2sc3c(SCC(N)=O)ncnc3c2c2c1CCC2` gave MIN6 prolif-1 5.1*, p-CIP stab down -20.0, GRIN3A LBD mod -1.0, MPTP block 1.5, FAS TE block -7.1 and MIN6 prolif-2 5.1.
C=Cc1ccc(CC2(C)C(=O)Nc3ccc(Cl)cc32)cc1 (stereo not given) was read as MPTP block 1.5 and FAS TE block 12.8.
`c1ccc(Cc2ccc(OCCCNC3CCCC3)cc2)cc1` gave MIN6 prolif-1 -5.7 and p-CIP stab down -7.3.
